Results published in PubChem BioAssay (NCATS).
Inconclusive results are not listed. Entries that show only a call come without a potency. Activity calls are given as the source filed them. The call rests on the fitted dose curve; in most records, active means well fitted curve in the direction sought with a large enough effect; inconclusive means small, poorly fitted or top-dose-only effect, or another doubt; inactive means no such curve, though single readings can be large; an effect the other way counts as inactive or inconclusive. *1 amine or outer side, *2 acyl side, *3 side chain or, on linkers, in order; H or OH if unused. Where a SMILES comes first, the peptide text is derived from it. Bridges are numbered along the chain shown (N, C = ends). [ ]: non-standard residue; d: D form. The star is where a group is joined. X5 = NC1=N[C@@H]([C@H](N[*:1])C(=O)[*:2])C[C@H](O)N1; ΔAla(Z-3-ureido) = NC(=O)N/C=C(\N)C(=O)O; β3hOrn = NCCC[C@H](N)CC(=O)*; Dap = NC[C@H](N)C(=O)O

Legend:
[1] = qHTS assay to identify small molecule inhibitors of chordoma cells - UCH-2 (AID 1259356); further: series mostly up to about 46 µM
[2] = P-glycoprotein substrates identified in KB-8-5-11 adenocarcinoma cell line, qHTS therapeutic library screen (AID 1346987); details: outcome: dose series up to 44.5 µM unless noted; further: nearly all actives have a fitted effect of over 65% in size; further: potency means the concentration at half of the fitted maximal effect
Outline: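 KB-8-5-11: colchicine-selected sub-line of KB-3-1 over-expressing P-gp; assay medium lacked colchicine. 72 h drug exposure at 37 degree C, CellTiter-Glo.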

Compound	Potency [1]	Potency [2]
CCCCCCCCCCCCCCCCCCCCCC(=O)Nc1ccn([C@@H]2O[C@H](CO)[C@@H](O)[C@@H]2O)c(=O)n1	inactive	inactive
NC(=O)[C@H]1O[C@@H](O)[C@H](O)[C@@H](O)[C@@H]1O	inactive	inactive
CC1CS(=O)(=O)CCN1/N=C/c1ccc([N+](=O)[O-])o1 (stereo unspecified)	inactive	inactive
C[C@@H](O)[C@H]1C(=O)N2C(C(=O)[O-])=C(SC3Cn4cnc[n+]4C3)[C@H](C)[C@H]12 (stereo partly specified)	inactive	inactive
OC[C@H]1O[C@@H](O[C@H]2[C@H](O)[C@@H](O)[C@H](O)O[C@@H]2CO)[C@H](O)[C@@H](O)[C@@H]1O	inactive	inactive
CC(C)CCC[C@@H](C)[C@H]1CC[C@H]2[C@@H]3CC=C4C[C@@H](O)CC[C@]4(C)[C@H]3CC[C@]12C	inactive	inactive
Cc1cccc(C)c1NC(=O)C1CCCCN1C (stereo unspecified)	inactive	inactive
CC(=O)Nc1ccc(OC(C)=O)cc1	inactive	inactive
CCCOc1cc(N)ccc1C(=O)OCCN(CC)CC	inactive	inactive
CC(C)(C)CC(C)(C)c1cc(Cc2cc(C(C)(C)CC(C)(C)C)cc(-n3nc4ccccc4n3)c2O)c(O)c(-n2nc3ccccc3n2)c1	inactive	inactive
CO/N=C(/C(=O)N[C@@H]1C(=O)N2C(C(=O)O)=C(COC(N)=O)CS[C@H]12)c1ccco1	inactive	inactive
NC(N)=NCC1COc2ccccc2O1 (stereo unspecified)	inactive	inactive
CCCCCCCCCCCCCCCCCCOCC(COP(=O)([O-])OCC[N+](C)(C)C)OC (stereo unspecified)	inactive	inactive
CC1=CCC2CC1C2(C)C (stereo unspecified)	inactive	inactive
CC/C=C\C/C=C\C/C=C\CCCCCCCC(=O)O	inactive	inactive
Cc1ncc(COP(=O)(O)O)c(CN)c1O	inactive	inactive
O=C(O)c1ccc(NC(=O)[C@H](Cc2ccc(O)cc2)NC(=O)c2ccccc2)cc1	inactive	inactive
CCOc1ccc(S(=O)(=O)O)c2cccnc12	inactive	inactive
CCCc1ccc(C(=O)O)cc1	inactive	inactive
COc1ccc(/C=N/NC(=O)c2ccncc2)c(C(=O)O)c1OC	inactive	inactive
NC(N)=O	inactive	inactive
Cc1cccc(C)c1NC(=O)NC1=CCCN1C	inactive	inactive
OB(O)O	inactive	inactive
O=C(O)[C@H]1C(=CCO)O[C@H]2CC(=O)N12	inactive	inactive

Compound	Potency [1]	Potency [2]
NCCC[C@H](N)CC(=O)N[C@H]1CNC(=O)[C@H]([C@H]2C[C@H](O)NC(N)=N2)NC(=O)/C(=C/NC(N)=O)NC(=O)[C@H](CO)NC(=O)[C@H](CO)NC1=O (β3hOrn-[Dap]SS[ΔAla(Z-3-ureido)][X5]; lactam 1-C)	inactive	inactive
COC(=O)c1ccccc1O	inactive	inactive
CC(C)[C@@H]1CC[C@@H](C)C[C@H]1OC(=O)c1ccccc1O	inactive	inactive
NC(=O)[C@@H]1CCCN1C(=O)[C@H](Cc1cnc[nH]1)NC(=O)[C@@H]1CCC(=O)N1	inactive	inactive
O=C(O)/C=C/C(=O)Nc1ccc(S(=O)(=O)Nc2nccs2)cc1	inactive	inactive
CCOc1cc(-c2nccc3cc(OC)c(OC)cc23)cc(OCC)c1OCC	inactive	13 µM (active)
CN1CCN(C(c2ccccc2)c2ccc(Cl)cc2)CC1 (stereo unspecified)	inactive	inactive
CC(C)(O/N=C(\C(=O)N[C@@H]1C(=O)N2C(C(=O)[O-])=C(C[n+]3ccccc3)CS[C@H]12)c1csc(N)n1)C(=O)O	inactive	inactive
CCCCCCCCCCCCCC(=O)OCC(COP(=O)([O-])OCC[N+](C)(C)C)OC(=O)CCCCCCCCCCCCC (stereo unspecified)	inactive	inactive
CC(=O)Nc1c(I)c(C(=O)O)c(I)c(N(C)C(C)=O)c1I	inactive	inactive
C[C@H](N)C(=O)N[C@@H](C)P(=O)(O)O	inactive	inactive
CCCCCCCCCCCCCCCCCC[N+](C)(C)CCC[Si](OC)(OC)OC	inactive	inactive
S=C=Nc1ccc(N=C=S)cc1	inactive	inactive
C=C1CC[C@H](O)C/C1=C\C=C1/CCC[C@]2(C)[C@@H]([C@H](C)CCCC(C)C)CC[C@@H]12	inactive	inactive
Cc1ncc[nH]1	inactive	inactive
CC1(C)S[C@@H]2[C@H](NC(=O)C3(N)CCCCC3)C(=O)N2[C@H]1C(=O)O	inactive	inactive
CC(=O)Oc1cccc(C(=O)O)c1OC(C)=O	inactive	inactive
NC(=O)CC[C@@H]1NC(=O)[C@H](Cc2ccccc2)NC(=O)[C@H](Cc2ccc(O)cc2)NC(=O)[C@@H](N)CSSC[C@@H](C(=O)N2CCC[C@H]2C(=O)N[C@@H](CCCN=C(N)N)C(=O)NCC(N)=O)NC(=O)[C@H](CC(N)=O)NC1=O	inactive	inactive
CCc1ncnc2cc(OC)c(OC)cc12	inactive	inactive
O=P(O)(O)CP(=O)(O)O	inactive	inactive
CN[C@@H]1[C@@H](O[C@H]2O[C@H](CO)[C@@H](N)[C@H](O)[C@H]2O)O[C@H]2C[C@@H](N)[C@@H](O[C@H]3[C@H](O)[C@@H](O)[C@H](N)C[C@@H]3N)O[C@@H]2[C@@H]1O	inactive	inactive
c1ccc2ccccc2c1	inactive	inactive
O=C(Cc1cccs1)N[C@@H]1C(=O)N2C(C(=O)[O-])=C(C[n+]3ccccc3)CS[C@H]12	inactive	inactive
CC1CC(O)CC(C)(C)C1 (stereo unspecified)	inactive	inactive
